Several values for one entry are separate records, joined by “and”; a condition that tells them apart may be missing. Identical values can stand only once. Results filed as inconclusive are left out. Activity calls are given as the source filed them. Unless noted, calls follow the shape of the dose curve; as a rule, active = well fitted curve in the direction sought with a large enough effect; inconclusive = small, poorly fitted or top-dose-only effect, or another doubt; inactive = no such curve, though single readings can be large; an effect the other way counts as inactive or inconclusive.

Assay [1] in a line: Validation of Assay for Modulators of Lamin A Splicing (AID 1459; active = well fitted curve in the direction sought with a large enough effect in the signal ratio; the % refers to the signal ratio;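 also: cells exposed to compound for two days before reading; 0% is about no effect; ratio rise marks activators and ratio drop marks inhibitors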). In outline:
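S3 HeLa cells stably expressing a lamin A-EGFP splicing minigene and DsRed2 were seeded at 600 cells/well in Opti-MEM with 2% FBS, pin-dosed, and incubated 48 hrs at 37 °C, 5% CO2. Laser-scanning cytometry (488 nm) gave GFP/RFP total intensity ratio.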

Assay [2] is described as follows: qHTS Assay for Lipid Storage Modulators (AID 1519; calls by dose curve; as to activity change, negative = inhibition: % is scaled to controls: 0 for no effect and ±100 for the full control effect). The conditions noted are these: Drosophila S3 cells, BODIPY lipid droplet/cell ratio, laser cytometry, cells loaded with oleic acid; for activity change, negative = inhibition: at 57.5 µM (top of the series). In outline:
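Cells seeded at 5,000 per well were treated with compounds over a concentration series and loaded with oleic acid (400 uM, as added). Lipid droplet fluorescence (488 nm excitation, 500-530 nm channel) was read by laser-scanning cytometry and normalized to 20 uM Triacsin C.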
A general note: Quantitative high-throughput screening tests each substance at several concentrations.

Assay [3] has as its target DNA repair nuclease/redox regulator APEX1 (Homo sapiens) (UniProt P27695). In words: qHTS Validation Assay for Inhibitors of the Human Apurinic/apyrimidinic Endonuclease 1 (APE1) (AID 1705;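 also: TAMRA fluorescence gain over two minutes as APE1 cuts a quenched THF abasic duplex; % is scaled to controls: 0 for no effect and ±100 for the full control effect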). The method, boiled down: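 Human APE1 was preincubated with compound for 15 min at room temperature, then 50 nM (final) THF-abasic double-stranded DNA substrate bearing 5'-TAMRA and 3'-BHQ-2 was added. Incision-driven fluorescence rise (ex 525/em 598 nm) was read kinetically.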

Assay [4] is described as follows: Counterscreen for APE1 Inhibitors: Fluorescent Dye Displacement Validation Assay (AID 1707).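 Also: plate controls were ThO with dsDNA and no compound for no effect and ThO without dsDNA for full effect.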 In outline:
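ThO 250 nM + dsDNA 50 nM (THF abasic site, 5'-TAMRA), Tris-HCl pH7.5/50mM NaCl/2 mM MgCl2/0.01% Tween-20; compounds pin-transferred; ex 480/em 540 nm endpoint. Neutral = no compound; no-DNA ThO wells = negative control.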
(A counterscreen serves to expose hits that act by an unwanted route or on another target.)

Assay [5] addresses Endonuclease 4 (Escherichia coli (strain K12)) (UniProt P0A6C1). In words: Counterscreen for APE1 Inhibitors: qHTS Validation Assay for Inhibitors of Endonuclease IV (AID 1708). Also: % is scaled to controls: 0 for no effect and ±100 for the full control effect. In outline:
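2 nM enzyme was preincubated with compounds for 15 min at room temperature in 50 mM Tris-HCl pH 7.5, 50 mM NaCl, 2 mM MgCl2, 1 mM DTT, 0.01% Tween-20. 50 nM THF-abasic TAMRA/BHQ-2 duplex substrate started the reaction.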

Assay [6] in a line: qHTS for differential inhibitors of proliferation of Plasmodium falciparum line 7G8 (AID 1815).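 Also: parasite growth measured after three days of incubation; plate controls were vehicle wells for no effect and reference inhibitor wells for full effect.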
A short description of assay [7]: qHTS for differential inhibitors of proliferation of Plasmodium falciparum line GB4 (AID 1816).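 Also: parasite growth measured after 72 h incubation; 0% = vehicle DMSO and -100% = reference inhibitor.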 As to conditions: Potency: Plasmodium falciparum GB4 proliferation inhibition.
The nature of assay [8]: qHTS for differential inhibitors of proliferation of Plasmodium falciparum line 3D7 (AID 1876).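 Also: parasite growth measured after three days of culture; 0% = vehicle wells and -100% = reference inhibitor wells.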
Assay [9] in a line: qHTS for differential inhibitors of proliferation of Plasmodium falciparum line D10 (AID 1877).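 Also: parasites grown with compound for 72 h before DNA staining; plate controls were vehicle wells for no effect and reference inhibitor wells for full effect.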
Assay [10] in a line: qHTS for differential inhibitors of proliferation of Plasmodium falciparum line Dd2 (AID 1882).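 Also: compound exposure of 72 h on infected erythrocytes; plate controls were DMSO vehicle for no effect and 0.29 µM artemisinin for full effect; nearly all actives have a fitted effect of over 65% in size.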 As to conditions: Potency: Plasmodium falciparum Dd2 proliferation inhibition. In outline: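 SYBR Green I DNA fluorescence read-out, ex 485/em 535 nm. Signals were normalized to 0.29 uM artemisinin and DMSO wells, then corrected using vehicle-only plates flanking each stack. Parasite growth ran 72 h in erythrocytes before lysis.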

The nature of assay [11]: qHTS for differential inhibitors of proliferation of Plasmodium falciparum line W2 (AID 1883).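 Also: parasites grown with compound for 72 h before lysis and staining; 0% = vehicle wells and -100% = control inhibitor wells.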 The conditions noted are these: Potency: Plasmodium falciparum W2 proliferation inhibition.
Assay [12] in a line: qHTS for differential inhibitors of proliferation of Plasmodium falciparum line HB3 (AID 1886).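 Also: parasites grown with compound for 72 h before SYBR Green readout; plate controls were vehicle for no effect and reference inhibitor for full effect.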 The conditions noted are these: Potency: Plasmodium falciparum HB3 proliferation inhibition.
Assay [13] can be described thus: qHTS Assay for Modulators of Human Peripheral Myelin Protein 22 (PMP22) Expression/Activity (AID 1967; active = well fitted curve in the direction sought with a large enough effect in the signal ratio; the % refers to the signal ratio;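 also: 0% = untreated cells and 100% end not stated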). The method, boiled down: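 MSC80 mouse Schwann cells stably carrying Pmp22 promoter–green click beetle luciferase plus EF-alpha–red luciferase control were dosed for 24h at 37 °C. Dual-colour luminescence was filter-overlap corrected; %Activity came from green/red ratio versus untreated cells.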

The target in assay [14] is Ferritin light chain (Equus caballus) (UniProt P02791). In words: qHTS Validation Assay for Identification of Novel General Anesthetics (AID 2323). Also: % is scaled to controls: 0 for no effect and ±100 for the full control effect. The method, boiled down:
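Competitive displacement of profluorescent 1-aminoanthracene (1-AMA, 50% saturated solution in PBS) from 10 uM horse-spleen apoferritin. Compounds incubated 10 min at room temperature; fluorescence read at 380 nm excitation/535 nm emission, normalized to free 1-AMA and complex, fitted with four-parameter Hill equation.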

The target of assay [15] is ATP-dependent DNA helicase Q1 (Homo sapiens) (UniProt P46063). The assay is described as follows: qHTS Validation Assay for Inhibitors of RecQ-Like Dna Helicase 1 (RECQ1) (AID 2353).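 Also: plate controls were DMSO vehicle for no effect and enzyme-free control for full effect.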 The method, boiled down: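 50 nM RECQ1T1 preincubated 15 min with compound in Tris pH 8.0 buffer with MgCl2, DTT, Tween-20 and 2.5 ug/ml poly(dI-dC); started with 200 nM TAMRA/BHQ-2 forked duplex and 2 mM ATP. Unwinding read as fluorescence (525/598 nm), two reads 2 h apart.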
ATP-dependent DNA helicase Q1 (Homo sapiens), sequence (P46063 whole entry, looked up): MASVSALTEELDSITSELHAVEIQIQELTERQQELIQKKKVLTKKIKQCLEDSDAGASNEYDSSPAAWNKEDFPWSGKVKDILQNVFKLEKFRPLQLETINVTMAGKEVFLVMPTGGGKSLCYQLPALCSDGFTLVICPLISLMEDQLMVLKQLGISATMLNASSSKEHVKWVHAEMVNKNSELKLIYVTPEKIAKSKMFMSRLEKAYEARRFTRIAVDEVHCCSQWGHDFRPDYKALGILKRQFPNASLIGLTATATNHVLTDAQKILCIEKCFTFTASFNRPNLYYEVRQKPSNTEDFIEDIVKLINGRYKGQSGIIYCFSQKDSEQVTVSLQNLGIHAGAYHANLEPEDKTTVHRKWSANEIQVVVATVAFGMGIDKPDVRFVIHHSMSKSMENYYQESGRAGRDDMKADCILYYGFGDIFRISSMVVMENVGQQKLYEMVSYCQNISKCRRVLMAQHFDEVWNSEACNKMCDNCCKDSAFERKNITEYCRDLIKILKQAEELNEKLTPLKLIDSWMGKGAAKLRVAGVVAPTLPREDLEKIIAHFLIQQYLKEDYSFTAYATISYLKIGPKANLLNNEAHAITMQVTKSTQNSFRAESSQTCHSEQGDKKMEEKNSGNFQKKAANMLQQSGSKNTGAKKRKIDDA

Assay [16] has as its target RecQ-like DNA helicase BLM (Homo sapiens) (UniProt P54132). In words: qHTS Validation Assay for Inhibitors of Bloom's syndrome helicase (BLM) (AID 2364).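 Also: plate controls were DMSO vehicle for no effect and enzyme-free control for full effect.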 The method, boiled down: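 BLM 50 nM in 25 mM Tris-HCl pH 8.0, 5 mM NaCl, 2 mM MgCl2, 1 mM DTT, 0.01% Tween-20, 2.5 ug/ml poly(dI-dC); 15 min cpd preinc, RT. Start: 200 nM forked DNA + 2 mM ATP (final). TAMRA read, 2 reads 2 h apart.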

Assay [17] can be described thus: High Content Imaging Cell-Based qHTS for Inhibitors of the mTORC1 Signaling Pathway in MEF (Tsc2-/-, p53-/-) Cells (AID 2666).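 Also: percent of cells scored positive for phospho-rpS6 Ser235/236 immunostaining by imaging.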 The method, boiled down:
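Read-out: % positive cells per well, with thresholds from highest- and lowest-signal wells, based on phospho-rpS6 (Ser235/236) intensity normalized to Hoechst nuclear stain. Cells: Tsc2-/-, p53-/- MEFs carrying empty vector; compound 24 hrs, 37 degree Celsius.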

The nature of assay [18]: High Content Imaging Cell-Based qHTS for Inhibitors of the mTORC1 Signaling Pathway in MEF Cells (AID 2667).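 Also: Tsc2-/- p53-/- MEFs stably re-expressing wild-type Tsc2 exposed 24 h; plate controls were DMSO wells for no effect and rapamycin control wells for full effect.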 In outline:
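MEF (Tsc2-/-, p53-/-, WT Tsc2 re-expressed); cpd 24 h, 37 °C; PFA fix; Alexa-488 anti-p-rpS6 Ser235/236, PI, Hoechst; IN Cell imaging; Hoechst/Alexa-488 intensity ratio; % active cells, thresholds set from rapamycin and DMSO wells.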

The nature of assay [19]: Cytometric Cell-Based qHTS for Inhibitors of the mTORC1 Signaling Pathway in MEF (Tsc2-/-, p53-/-) Cells (AID 2660).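 Also: percent of cells above a phospho-rpS6 to PI ratio cutoff in each well; plate controls were DMSO for no effect and rapamycin for full effect.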 In outline: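 Percent of cells positive for normalized phospho-S6 staining is reported, with the cutoff set from rapamycin (7.5 nM) versus DMSO wells. Tsc2-/-, p53-/- MEFs received compound for 24 hrs.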
Where [20] appears, read: measured here: cell count channel max response.
Where [21] appears, read: measured here: lipid channel max response.

DNA repair nuclease/redox regulator APEX1 (Homo sapiens), sequence (P27695 whole entry, looked up): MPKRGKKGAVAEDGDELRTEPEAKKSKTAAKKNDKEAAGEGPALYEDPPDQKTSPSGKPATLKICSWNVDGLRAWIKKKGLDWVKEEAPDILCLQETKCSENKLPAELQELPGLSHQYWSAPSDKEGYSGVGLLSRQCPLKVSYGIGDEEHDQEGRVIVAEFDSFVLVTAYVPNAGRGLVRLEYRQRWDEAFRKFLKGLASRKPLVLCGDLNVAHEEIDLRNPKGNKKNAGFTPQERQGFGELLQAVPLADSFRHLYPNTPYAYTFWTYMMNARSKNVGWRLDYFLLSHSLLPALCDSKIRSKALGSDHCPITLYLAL
Ferritin light chain (Equus caballus), sequence (P02791 2-175 limits assumed): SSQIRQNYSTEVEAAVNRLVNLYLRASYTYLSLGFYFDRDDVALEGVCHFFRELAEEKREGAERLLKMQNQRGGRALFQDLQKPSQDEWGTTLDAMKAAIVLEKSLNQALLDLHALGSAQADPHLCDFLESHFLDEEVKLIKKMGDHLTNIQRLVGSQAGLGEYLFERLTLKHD
RecQ-like DNA helicase BLM (Homo sapiens), sequence (P54132 whole entry, looked up): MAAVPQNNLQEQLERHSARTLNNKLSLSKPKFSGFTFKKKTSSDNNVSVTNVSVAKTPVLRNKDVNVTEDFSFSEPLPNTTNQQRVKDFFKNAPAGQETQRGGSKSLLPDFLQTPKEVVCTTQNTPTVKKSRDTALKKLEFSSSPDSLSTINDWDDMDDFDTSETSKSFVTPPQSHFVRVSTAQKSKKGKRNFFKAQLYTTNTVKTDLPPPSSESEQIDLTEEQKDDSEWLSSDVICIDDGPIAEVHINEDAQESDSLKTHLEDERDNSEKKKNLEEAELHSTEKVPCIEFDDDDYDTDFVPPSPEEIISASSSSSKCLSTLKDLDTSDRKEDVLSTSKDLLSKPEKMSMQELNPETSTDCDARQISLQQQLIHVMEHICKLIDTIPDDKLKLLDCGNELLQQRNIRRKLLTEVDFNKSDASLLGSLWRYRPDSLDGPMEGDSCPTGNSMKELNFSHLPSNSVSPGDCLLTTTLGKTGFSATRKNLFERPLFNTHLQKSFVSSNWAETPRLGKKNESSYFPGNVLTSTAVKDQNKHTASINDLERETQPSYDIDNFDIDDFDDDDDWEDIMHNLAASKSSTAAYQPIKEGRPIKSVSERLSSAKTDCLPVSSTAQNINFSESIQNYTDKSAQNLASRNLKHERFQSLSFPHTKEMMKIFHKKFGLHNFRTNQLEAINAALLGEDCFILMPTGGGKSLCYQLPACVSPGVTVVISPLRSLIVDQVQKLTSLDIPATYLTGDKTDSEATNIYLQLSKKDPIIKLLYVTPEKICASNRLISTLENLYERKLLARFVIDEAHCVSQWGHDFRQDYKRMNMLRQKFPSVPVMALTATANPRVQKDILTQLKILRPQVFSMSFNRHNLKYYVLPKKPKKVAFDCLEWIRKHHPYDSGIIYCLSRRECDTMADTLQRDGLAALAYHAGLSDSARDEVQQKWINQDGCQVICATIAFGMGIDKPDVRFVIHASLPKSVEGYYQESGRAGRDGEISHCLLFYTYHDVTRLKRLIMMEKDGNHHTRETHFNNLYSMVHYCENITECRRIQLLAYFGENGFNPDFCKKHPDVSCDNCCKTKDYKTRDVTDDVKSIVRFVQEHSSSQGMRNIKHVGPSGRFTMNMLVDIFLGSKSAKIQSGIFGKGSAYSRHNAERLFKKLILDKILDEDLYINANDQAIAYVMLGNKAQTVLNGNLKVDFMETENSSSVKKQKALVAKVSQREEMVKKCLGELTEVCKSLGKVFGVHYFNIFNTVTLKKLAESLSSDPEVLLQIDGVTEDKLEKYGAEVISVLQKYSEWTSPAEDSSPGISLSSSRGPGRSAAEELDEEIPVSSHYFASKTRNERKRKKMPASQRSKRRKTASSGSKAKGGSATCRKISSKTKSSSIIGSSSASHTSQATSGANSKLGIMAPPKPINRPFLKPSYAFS

For `C[N+]1(C)C2CCC1CC(OC(=O)C(CO)c1ccccc1)C2` (stereo unspecified), the result in [1], in [13], in assay [14] and in assay [15] was inactive. Besides, the activity change, negative = inhibition in assay [2] was -1.3% (inactive). For the same molecule, the max response in assay [2] (setting [20]) is -18.3%; in [2] (setting [21]), -18.4%. For the same molecule, the Potency entry in assay [3], in assay [4], in assay [5], in assay [6], in assay [7] and in assay [8] was “inactive” throughout. In addition, the Potency entry in [9], in [10], in assay [11], in assay [12], in assay [16] and in assay [17] was “inactive” in each case. The Potency entry in assay [18] is “inactive”.
Take `O=C(O)Cc1cnc[nH]1`: the molecule was classed as inactive in assay [1], in assay [14] and in assay [15]. Further, the activity change, negative = inhibition in assay [2] was -0.977% (inactive). Further, the results for the max response in [2] (setting [20]) and in assay [2] (setting [21]) were 21.8% and 19%, respectively. Besides, the Potency entry in [3], in assay [4], in assay [6], in assay [7], in assay [8] and in [9] was “inactive” throughout. Moreover, the Potency result in [10], in assay [11], in [12], in assay [19], in assay [17] and in assay [18] was “inactive” in each case.
With `CNCCc1c[nH]c2ccc(O)cc12`, the molecule was called inactive in [1], in [13], in assay [14] and in assay [15]. The activity change, negative = inhibition in [2] was 1.79% (inactive) and 0.655% (inactive). Besides, the max response was 5.25% and 4.7% in assay [2] (setting [20]); 5.9% and 3.87% in [2] (setting [21]). Also, the Potency result in assay [3], in [4], in assay [5], in assay [6], in [7] and in assay [8] was “inactive” throughout. Besides, the Potency entry in assay [9], in assay [10], in assay [11], in [12], in assay [17] and in assay [18] was “inactive” in each case.
Regarding `CCCN1CCO[C@@H]2c3cc(O)ccc3OC[C@H]21`, the result in [1], in assay [13], in assay [14] and in [15] was inactive. The Potency entry in assay [3], in assay [4], in assay [5], in assay [6], in [7] and in [8] was “inactive” each time. In addition, the Potency result in [9], in assay [10], in [11], in [12], in assay [16] and in [17] was “inactive” throughout. For the same molecule, the Potency result in [18] is “inactive”.
As to `COc1cc(C(O)CN)ccc1O` (stereo unspecified), the molecule was classed as inactive in [1], in assay [14] and in assay [15]. Further, the Potency entry in [3], in assay [4], in [5], in [6], in assay [7] and in assay [8] was “inactive” throughout. The Potency result in assay [9], in [10], in assay [11], in assay [12], in assay [19] and in assay [17] was “inactive” in each case. Also, the Potency result in [18] is “inactive”.
In the case of `C[C@@H](N)Cc1cnc[nH]1`, the result in assay [1], in assay [13], in assay [14] and in [15] was inactive. Besides, the activity change, negative = inhibition in assay [2] is 0.775% (inactive). Also, the max response in assay [2] (setting [20]) was -2.18%; in assay [2] (setting [21]), -3.82%. The Potency result in [3], in assay [4], in assay [7], in assay [8], in [9] and in assay [10] was “inactive” in each case. Also, the Potency result in assay [12], in assay [17] and in assay [18] was “inactive” throughout.

For the origin of these results see PubChem BioAssay (NCATS).
